# Experimental data published in PubChem BioAssay (Tox21).
# Inconclusive results are not listed. Entries that show only a call come without a potency. Active and inactive are the calls of the source. Calls follow the shape of the dose curve; as a rule, active = well fitted cell-killing curve with a large enough effect in the repeat runs; inconclusive = weak or mixed curves, or effect the other way; inactive = flat fitted curve, though single readings scatter.
# Assay: qHTS assay to identify small molecule agonists of the androgen receptor (AR) signaling pathway in the presence of an antagonist - cell viability counter screen (AID 1259379); also: nearly all actives have a fitted effect of over 25% in size
# Conditions: MDA-kb2 viability, CellTiter-Fluor, 16 h; series mostly up to 92.4 µM
# Source text: National Center for Advancing Translational Sciences [NCATS]
# NIH Chemical Genomics Center [NCGC]
# U.S. Environmental Protection Agency [EPA]
# National Institutes of Environmental Health Sciences [NIEHS]
# National Toxicology Program [NTP]
# U.S. Food and Drug Administration [FDA]
# Androgen receptor (AR) is an important member of nuclear receptor family. Its signaling plays a critical role in AR-dependent prostate cancer and other androgen related diseases. Considerable attention has been given in the past decades to develop methods to study and screen for the environmental chemicals that have the potential to interfere with metabolic homeostasis, reproduction, developmental and behavioral functions. Therefore AR binding assay for screening against androgen agonists and antagonists can be used to identify potential endocrine disruptors.
# MDA-kb2 cells (from ATCC, deposited by Wilson et al.) are human breast carcinoma cells that were stably transfected with a luciferase reporter gene under control of the MMTV promoter that contains response elements for both androgen receptor (AR) and glucocorticoid receptor (GR). This particular screening for measuring luciferase reporter gene activity using MDA-kb2 cells against Tox21 10K library compounds is a confirmation study on agonist mode screening in the presence of AR-antagonist compound (Nilutamide) at 3.0uM final concentration. The cytotoxicity of the compounds was tested in parallel by measuring the cell viability using CellTiter-Fluor assay system (Promega, Madison, WI) in the same wells.
# Tox21 Assay Protocol Summary:
# MDA-kb2 cells (cells cultured without CO2) were dispensed at 3,000 cells/well in 4uL of culture medium into white wall/solid-bottom 1536-well plates (Corning Life Sciences, Corning, NY) using a Multidrop Combi (Thermo Fisher Scientific Inc., Waltham, MA) dispenser. The assay plates were incubated at 37C and 0% CO2 for 5hr. One uL of 3.0uM (final concentration) Nilutamide or assay buffer was added using two separate tips of Flying Reagent Dispenser (FRD, Aurora Discovery, San Diego, CA). Then 23nL of compounds dissolved in DMSO at 15 concentrations and positive controls were transferred to the assay plates using a Pintool station (Wako, San Diego, CA). The assay plates were incubated at 37C and 0% CO2 for 16 hr. After 15hr incubation at 37C, 1uL/well CellTiter-Fluor reagent (Promega Corporation) was added to each well of the assay plates using FRD. After 1hr incubation at 37C and 0% CO2, the fluorescence signal was measured using a ViewLux plate reader (PerkinElmer, Shelton, CT).
Compound,Potency,"activity change, negative = cytotoxicity"
COc1ccc(OC)c(Cl)c1,inactive,
Cc1ccccc1N=O,inactive,
COc1cc(C(=S)N2CCOCC2)cc(OC)c1OC,inactive,
CCN(CC)CC(=O)Nc1c(C)cccc1C,inactive,
C=C1CC/C=C(\C)CC[C@@H]2[C@@H]1CC2(C)C,inactive,
CCCCOCCOC(=O)COc1nc(Cl)c(Cl)cc1Cl,inactive,
CCCOC(=O)C(C)O (stereo not given),inactive,
CCCCCCCCCC(C)=O,inactive,
CC(C)C(=O)OCc1cccc(OC(=O)[C@@H]2N3C(=O)[C@@H](NC(=O)Cc4ccccc4)[C@H]3SC2(C)C)c1,inactive,
O=C1c2cccc3c2[C@H](CCC3)CN1[C@@H]1CN2CCC1CC2,inactive,
c1ccc2c(c1)ccc1c3ccccc3ccc21,inactive,
O=C(NCC(O)CO)c1c(I)c(C(=O)NCC(O)CO)c(I)c(N(CCO)C(=O)CO)c1I (stereo not given),inactive,
CC(C)(C)c1n[nH]c(=S)n(N)c1=O,inactive,
CC(=O)CCCCn1c(=O)c2c(ncn2C)n(C)c1=O,inactive,
NC(CO)C(=O)NNCc1ccc(O)c(O)c1O (stereo not given),inactive,
CCOC(=O)/C=C/c1ccccc1,inactive,
COc1cc(NS(=O)(=O)c2ccc(N)cc2)nc(OC)n1,inactive,
O=C(O)Cc1ccc(Cl)cc1Cl,inactive,
O=C(O)C(=O)Cc1ccccc1,inactive,
O=C(NCCc1c[nH]c2ccccc12)c1cccnc1,inactive,

Compound,Potency,"activity change, negative = cytotoxicity"
O=C(CCNNC(=O)c1ccncc1)NCc1ccccc1,inactive,
CC(C)(C)OC(=O)c1ccc(O)cc1,inactive,
O=C(O)CCSSCCC(=O)O,inactive,
CCCCC(CC)COCCO (stereo not given),inactive,
O=C1O[C@@H]2[C@@H](O)[C@H](O)O[C@@H]2[C@H]1O,inactive,
CCOCCOCCOCC,inactive,
Cc1cccc2nccnc12,inactive,
Cc1[nH]cnc1-c1ccc(Cl)cc1,inactive,
CN(CCOc1ccc(NS(C)(=O)=O)cc1)CCc1ccc(NS(C)(=O)=O)cc1,inactive,
Nc1cccc(O)c1,inactive,
CC(C)(C)c1cc(CCC(=O)NN)cc(C(C)(C)C)c1O,inactive,
CC(=O)NCCCCCC(=O)O,inactive,
COc1ccc(S(=O)(=O)N2c3ccc(Cl)cc3[C@@](O)(c3ccccc3Cl)[C@H]2C(=O)N2CCC[C@@H]2C(N)=O)cc1OC,inactive,
C[Si](C)=O,,-1.72% [at 8.39 µM] (inactive)
CCCCCCN,inactive,
CC(=O)c1ccc2c(c1)Cc1ccccc1-2,inactive,
Cc1cccc(OCC(O)CNC(C)(C)C)c1C (stereo not given),inactive,
C[Si](C)(C)C,inactive,
Oc1cn2c(n1)Nc1ccc(Cl)c(Cl)c1C2,,0.214% [at 19 µM] (inactive)
CC(COC(C)(C)C)OCCCO (stereo not given),inactive,
